# Results reported in the supplement of paper PMC6555819.
# Tests used:
# Assay in all cases: PBM binding z-score (relative to random genomic background probes); higher = stronger binding; sequences stand for … in GC…GCGATTGACAGCGTAGAATGAAGG
# [1] = system: PPARg:RXRa DBDmut IVT, anti-RXR (DBD mutation: RXRa K156A/R161A, NR concentration 270 nM, RXRa partner concentration 90 nM)
# Procedure, shortened: (§1)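 Regression normalization was applied to scanned fluorescence from custom Agilent 4×180K protein-binding microarrays. Before scanning, arrays were incubated 1 h with ligand-free nuclear receptor dimers, and binding was detected with antibodies against each partner (one per run). Binding z-scores use the random background probes as reference.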
# [2] = system: PPARg:RXRa IVT, anti-PPARg (NR concentration 270 nM, RXRa partner concentration 90 nM)
# Procedure, shortened: as §1
# [3] = system: PPARg DBDmut:RXRa IVT, anti-PPARg (DBD mutation: PPARg1 K132A/R137A, NR concentration 270 nM, RXRa partner concentration 90 nM)
# Procedure, shortened: as §1
# [4] = system: PPARg DBDmut IVT, anti-PPARg (DBD mutation: PPARg1 K132A/R137A, NR concentration 270 nM)
# Procedure, shortened: as §1
# [5] = system: PPARg homodimer (NR concentration 180 nM)
# Procedure, shortened: as §1
# [6] = system: PXR:RXRa (NR concentration 270 nM, RXRa partner concentration 90 nM)
# Procedure, shortened: as §1
# [7] = system: PXR homodimer (NR concentration 270 nM)
# Procedure, shortened: as §1
# [8] = system: RARa:RXR (NR concentration 270 nM, RXRa partner concentration 90 nM)
# Procedure, shortened: as §1
# [9] = system: RARa homodimer (NR concentration 270 nM)
# Procedure, shortened: as §1
# [10] = system: RARb homodimer (NR concentration 270 nM)
# Procedure, shortened: as §1
# [11] = system: RARg:RXRa (NR concentration 270 nM, RXRa partner concentration 90 nM)
# Procedure, shortened: as §1
# [12] = system: RARg homodimer (NR concentration 270 nM)
# Procedure, shortened: as §1
# [13] = system: RXRa DBDmut IVT, anti-RXR (DBD mutation: RXRa K156A/R161A, NR concentration 90 nM)
# Procedure, shortened: as §1
# [14] = system: RXRa homodimer (NR concentration 180 nM)
# Procedure, shortened: as §1
# [15] = system: THRa:RXRa (NR concentration 90 nM, RXRa partner concentration 90 nM)
# Procedure, shortened: as §1
# [16] = system: THRa homodimer (NR concentration 90 nM)
# Procedure, shortened: as §1
# [17] = system: VDR homodimer (NR concentration 270 nM)
# Procedure, shortened: as §1
# [18] = system: RARb:RXRa (NR concentration 270 nM, RXRa partner concentration 90 nM)
# Procedure, shortened: as §1
# [19] = system: VDR:RXRa (NR concentration 270 nM, RXRa partner concentration 90 nM)
# Procedure, shortened: as §1
Sequence,PBM binding z-score [1],PBM binding z-score [2],PBM binding z-score [3],PBM binding z-score [4],PBM binding z-score [5],PBM binding z-score [6],PBM binding z-score [7],PBM binding z-score [8],PBM binding z-score [9],PBM binding z-score [10],PBM binding z-score [11],PBM binding z-score [12],PBM binding z-score [13],PBM binding z-score [14],PBM binding z-score [15],PBM binding z-score [16],PBM binding z-score [17],PBM binding z-score [18],PBM binding z-score [19]
AGTCAAAGTTCACGAGGTAACGTAAGATTCAGCT,1.37,4.03,1.17,0.67,2.91,5.13,2.45,4.95,1.29,4.91,6.34,7.02,4.45,6.24,3.61,1.34,3.84,,
CGAACTAGGTCAGAACAGTACAGTGAAGGATGAT,7.19,7.31,2.36,3.58,1.14,0.921,0.234,0.873,0.291,1.96,2.46,3.33,0.94,1.27,1.83,0.222,0.229,,
ATTTGTAGGTTATCGGGTCATTCAGTTTGCGCAT,6.74,6.84,2.14,2.88,3.32,4.01,6.61,3.9,2.71,3.53,3.69,3.01,1.95,3.61,3.6,3.62,4.42,,
CGTCCAAGGTCAGCAGGTCACTGAAAGCGACGTG,3.75,4.56,0.394,-1.07,5.36,4.71,0.781,6.22,2.7,5.25,7.24,7.65,2.86,6.51,4.32,2.37,1.88,,
AGTCAAAGTTCACGACGAGGTAACGTAAAGCACG,0.0759,3.83,0.65,1.24,4,5.24,2.18,5,1.23,4.35,6.88,6.88,4.21,5.95,4.41,1.36,3.96,,
CGTCCAAGGGCAGCAGGTCAGTGAAAGCGACGTG,0.8,0.701,-0.933,-1.17,0.592,0.274,-0.825,0.723,-0.64,2.99,2.31,2.9,0.247,0.676,1.28,-0.115,0.0968,,
CCTCGGAGGACACCAGGAGGTCAGAGCTGCCAGA,-0.249,0.459,-1.54,-1.67,1.78,2.17,-0.014,2.56,0.922,3.49,3.94,3.53,-0.302,2.11,2.93,1.37,1.13,,
GCTGCTAGGTCAGGTTGGTCAACTAACGGGTACG,3.05,2.52,-0.717,-0.77,0.891,0.217,-0.382,0.842,-0.0438,2.85,2.92,3.89,0.438,1.17,1.91,0.472,0.97,,
TTACCAAGGTGAAAGGTCGTTGAGGCACGCCTTG,2.94,5.16,0.87,2.27,2.82,3.98,0.614,6.03,0.265,2.61,4.52,2.03,0.589,6.39,3.49,0.818,1.32,,
TTTCCAAGGTGAAAGGTCGTTGATGCACGCCTTG,2.51,4.72,0.923,0.85,1.64,4.23,0.161,5.56,-0.0268,2.58,4.16,1.99,0.408,5.33,3.76,1.38,1.38,,
CGTCCAAGGTCAACGCTAGGTCAGTGAAAGCATT,3.48,4.66,-0.0404,0.201,6.46,5.11,1.66,6.35,2.52,5.38,7.88,7.21,3.69,6.38,4.61,3.53,2.6,,
TAGCCTAGGTCAGATCGGGGCAGTATACGCTATA,1.23,1.66,0.079,-0.613,-0.167,1.89,-0.84,0.828,-0.404,2.27,2.87,3.83,-0.173,1.6,4.07,0.0921,0.0728,,
CGAACTAGCTCAAGGACAGTGAATCTCCGCACGC,0.26,-0.559,-0.68,-0.183,-0.00792,-0.255,-0.354,-0.192,-0.143,0.214,-0.134,-0.141,0.392,-0.227,1.42,1.48,0.226,,
AATACAGGATCACTAGGCCAGAGTAGGTACGAAT,0.409,1.29,1.21,0.197,0.314,-0.236,0.366,-0.456,0.395,0.388,0.343,0.495,-0.317,0.367,-0.0476,-0.262,0.0243,,
AATACAGGGACATCGTAGGCCAGAGTACGCACAG,-0.376,0.372,0.226,0.0255,-0.207,-0.16,0.0295,-0.225,0.123,0.605,0.131,0.818,0.223,-0.000453,1,0.426,0.53,,
TTATCAAGGTGAAAGGTCGTTGATGCACGCCTTG,4.86,6.15,1.25,1.43,2.37,3.99,0.766,5.9,0.465,2.42,4.25,2.44,0.854,5.89,3.44,1.19,1.54,,

Sequence,PBM binding z-score [1],PBM binding z-score [2],PBM binding z-score [3],PBM binding z-score [4],PBM binding z-score [5],PBM binding z-score [6],PBM binding z-score [7],PBM binding z-score [8],PBM binding z-score [9],PBM binding z-score [10],PBM binding z-score [11],PBM binding z-score [12],PBM binding z-score [13],PBM binding z-score [14],PBM binding z-score [15],PBM binding z-score [16],PBM binding z-score [17],PBM binding z-score [18],PBM binding z-score [19]
CGAACTAGGACATCCAGGACAGTGAATACATTGA,5.1,4.07,0.493,0.652,0.302,-0.363,0.206,0.00684,0.136,0.243,0.252,0.695,0.592,0.0939,1.78,1.4,0.467,,
CGTTCAAGGTCATAGGAGGTCAGTGAAGACAGAT,3.95,5.26,1.34,2.03,5.42,6.86,5.84,6.33,3.73,5.77,7.11,7.22,4.47,6.46,5.23,3.63,5.25,,
GCTGCTAGGTCAGGTTGGTCTGCTAACGGGTACG,3.08,2.35,-0.411,-0.998,0.673,0.505,-0.437,0.971,0.182,2.51,2.46,3.25,0.755,1.04,1.89,0.834,0.554,,
ACTAGTTGGTAAGCTGAGGTCACACACAATTCGG,0.595,1.93,1,0.246,2.25,4.72,1.85,4.42,1.2,4.01,3.45,2.93,1.25,3.57,4.52,5.19,3.29,,
CAAACTAGGTCACAGAGGTCAACGTCCGTGCGTA,8.84,9.29,4.63,5.15,4.43,6.82,8.28,7.23,2.74,5.75,7.28,8.09,3.2,7.63,4.9,3.25,5.58,,
CGTCAAAGTTCTAGGTAACGTAACAGAAAGCAGC,1.41,1.83,0.454,0.457,0.283,-0.00995,-0.093,0.103,0.866,-0.287,0.0968,0.323,0.31,0.135,0.719,0.349,-0.0157,,
CCTACTGGGCCATTCAGAGGTCATTGATCATATG,4.59,4.4,0.046,0.818,2.59,4.8,2.3,4.59,0.867,3.93,4.35,2.99,1.44,3.55,3.14,1.18,3.37,,
TAGCCTAGGTCAGATCGGGCCAGTCTACGCTATA,0.403,1.41,-0.912,-0.787,-0.159,1.18,-0.895,1.05,-1.11,2.16,2.51,3.36,-0.601,1.31,4.1,-0.0683,-0.368,,
CGTCGGAGGACAGAAGGTCAGAGCTGTCCGCTTT,0.0146,0.25,-1.84,-2.14,1.33,1.48,-0.228,1.84,0.257,3.36,3.56,3.38,0.338,1.83,2.08,-0.192,0.136,,
CAAAATAGGTCAAGGTCAAAGTCGGTTTGTGCCA,7.7,8.26,1.72,1.63,4.28,5.51,2.04,5.42,1.28,5.46,6.53,7.1,2.89,6.48,4.48,3.55,3.72,,
TTACCAAGGTGAAAGGTCGTTGAAGCACGCCTTG,2.63,5.39,0.668,-0.186,1.84,4.44,0.41,6.52,-0.363,2.64,4.3,2,0.879,5.84,3.57,0.624,1.29,,
TTACGAAGGTGAAAGGTCGTTGATGCACGCCTTG,2.05,4.53,0.416,0.212,1.39,3.77,0.289,5.13,0.203,2.49,4.08,2.19,0.342,5.5,2.33,0.141,1.25,,
CCTTGCGGGTCACTGACAGGTTATAGCATTTGGA,4.94,5.29,-0.0944,-0.215,2,3.05,-0.0222,,0.173,2.97,5.46,4.17,1.77,4.49,2.8,0.354,0.664,3.63,3.13
AGTCAGAGTTCATCTAGGTAACGTAAGATATGCT,0.73,2.55,1.05,0.893,1.46,5.25,9.2,,1.13,3.28,4.7,4.79,4.9,4.73,3.14,0.225,7.13,4.3,5.48
ACTAACAGGCCAAGGGTCACTCAAGATTAGTCCG,0.923,3.21,0.489,-0.189,3.04,3.56,0.163,,1.2,4.08,4.46,4.16,1.23,4.7,2.9,0.619,1.46,3.57,
ATCTCTAGGTAAAGGTCAGTGAAAGATCGATAGA,3.45,4.2,1.29,1.49,3.73,3.35,1.1,,2.88,4.26,4.52,5.13,0.521,4.35,2.98,0.87,1.17,4.53,2.89
